Tau FP inhib – qHTS for Inhibitors of Tau Fibril Formation, Fluorescence Polarization. Potency, µM (highest dose often 57.7 µM), for the others: at the top dose activity, negative = inhibition, hits mostly inhibitors. 280,000 compounds, 0.39% hits. K18 P301L tau heparin fibrillization, Alexa594 FP, 6 h. Microtubule-associated protein tau (Homo sapiens), P10636. AID 1468, 2008; further: potency means the concentration at half of the fitted maximal effect; nearly all actives have a fitted effect of over 55% in size
Target sequence (P10636 561-689 P618L limits assumed): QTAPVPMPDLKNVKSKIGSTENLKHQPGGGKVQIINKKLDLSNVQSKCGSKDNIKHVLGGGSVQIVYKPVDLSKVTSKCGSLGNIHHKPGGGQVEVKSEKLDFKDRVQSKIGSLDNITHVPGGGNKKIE
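Steps: dispense K18 P301L tau (15 uM plus 0.24 uM Alexa 594 tracer, final) in pH 7 sodium acetate; add compound; add heparin (20 uM final); incubate 6 hr, 37 C; add ThT (30 uM final); after 1 hr ambient, read FP.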
Coupling enz – qHTS Assay for Inhibitors of Fructose-1,6-bisphosphate Aldolase from Giardia Lamblia: Coupling assay counterscreen. coupling enzyme system counterscreen, AmpLite Red fluorescence. activity change, negative = inhibition, % at 58.2 µM, hits read low. AID 2472, 2010. 290,000 compounds, 0.67% hits; in the data active means activity change below about -30%
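Final compound at 57.5 uM, incubated 10 min at RT with coupling enzyme reagent (glyceraldehyde-3-phosphate), then 20 min with substrate and AmpLite Red detection. Fluorescence read at 525/598 nm; tests interference with the coupling assay, not aldolase inhibition.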
Tau fibril ThT – qHTS for Inhibitors of Tau Fibril Formation, Thioflavin T Binding | Microtubule-associated protein tau (Homo sapiens), P10636 | recombinant tau K18 P301L, heparin-induced fibrillization, ThT fluorescence | Potency, µM (titrated, usually from 57.4 µM), for the others: top-dose activity, negative = inhibition, actives largely listed as inhibitors | 270,000 compounds, 2.1% hits; further: potency means the concentration at half of the fitted maximal effect; nearly all actives have a fitted effect of over 55% in size
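Recombinant human tau K18 fragment […] carrying P301L, 15 uM unlabeled plus 0.24 uM Alexa 594-labeled, was fibrillized with 20 uM heparin in 100 mM sodium acetate pH 7 for 6 hr at 37 C; 30 uM ThT fluorescence read after 1 hr.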
Sfp PPTase inh – qHTS Assay for Inhibitors of Bacillus subtilis Sfp phosphopantetheinyl transferase (PPTase) | 4'-phosphopantetheinyl transferase ffp (Bacillus subtilis), Q9F4F7 | Biochemical Sfp PPTase activity, qHTS | Potency, µM, for the others: largest response in the series, negative = inhibition, actives largely listed as inhibitors | 310,000 compounds, 3.5% hits;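 further: the enzyme is Sfp with the accession as filed and its product quenches rhodamine fluorescence; potency means the concentration at half of the fitted maximal effect; 0% = enzyme reaction without inhibitor and -100% = no enzyme wells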
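With Hepes-Na pH 7.6 buffer containing 10 mM MgCl2, Sfp (15 nM) modified BHQ-2-YbbR (12.5 uM) using rhodamine-CoA (5 uM). Two reads 30 minutes apart at 525/598 nm yielded each well's rate.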
KDM4E inh – qHTS Assay for Inhibitors of Human Jumonji Domain Containing 2E (JMJD2E). 230,000 compounds, 1.6% hits. JMJD2E catalytic domain, FDH-coupled NADH fluorescence (FDH is formaldehyde dehydrogenase). Potency, µM (highest dose often 57.1 µM), for the others: at the highest dose activity change, negative = inhibition, usual class: inhibitors. AID 2147, 2009. Lysine-specific demethylase 4E (Homo sapiens), B2RXH2; active means well fitted inhibition curve with a large enough effect, not every such curve was filed as active; inconclusive means small, poorly fitted or top-dose-only effect, or another doubt; inactive means no such curve, though single readings can be large or run the other way;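 further: potency means the concentration at half of the fitted maximal effect; 0% = wells with enzyme and -100% = buffer wells without enzyme; nearly all actives have a fitted effect of over 50% in size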
Target sequence (B2RXH2 1-337 limits assumed): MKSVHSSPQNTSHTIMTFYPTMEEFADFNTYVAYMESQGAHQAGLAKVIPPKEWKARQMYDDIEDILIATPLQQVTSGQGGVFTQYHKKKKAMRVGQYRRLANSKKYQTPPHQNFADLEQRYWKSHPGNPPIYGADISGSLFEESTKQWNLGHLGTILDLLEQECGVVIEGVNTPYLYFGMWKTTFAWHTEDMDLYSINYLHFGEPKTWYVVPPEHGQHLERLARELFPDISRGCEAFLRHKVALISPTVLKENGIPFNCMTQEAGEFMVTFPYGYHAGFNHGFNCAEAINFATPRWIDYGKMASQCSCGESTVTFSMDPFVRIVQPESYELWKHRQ
Tau fluor counter – Counterscreen qHTS for Inhibitors of Tau Fibril Formation, Fluorescence Polarization | tau K18 P301L (four-repeat tau fragment) Alexa594 fluorescence, heparin fibrillization | Potency, µM (titrated, usually from 57.7 µM), for the others: at the highest dose activity change, negative = decrease | 280,000 compounds, 0.93% hits; further: potency means the concentration at half of the fitted maximal effect; nearly all actives have a fitted effect of over 55% in size
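Human K18 P301L tau (15 uM unlabeled plus 0.24 uM Alexa 594-labeled, final) in 100 mM sodium acetate pH 7 was mixed with compound and 20 uM heparin and incubated 6 hr at 37 C.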
The depositor's hits bear a star; ? = inconclusive; . = not tested or not shown; [ ] = dose if it differs, or a comment. Shown are actives, neighbours in structure and some others; about 5.3% of the full set was active somewhere. Unless noted, the call rests on the fitted dose curve; in most records, active means well fitted curve in the direction sought with a large enough effect; inconclusive means small, poorly fitted or top-dose-only effect, or another doubt; inactive means no such curve, though single readings can be large; an effect the other way counts as inactive or inconclusive. Unless noted, on the % scale 0 is the no-effect control and ±100 the full control effect.

SMILES | Tau FP inhib | Coupling enz | Tau fibril ThT | Sfp PPTase inh | KDM4E inh | Tau fluor counter
CCCCC1=CC2=C(OC(C)=O)C(=O)C(C)(OC(=O)CC)C(=O)C2=CO1 (centres undefined) | ? | 0 | ? | -18% | -5% | -16%
CC(=O)c1ccc(NC(=O)CCc2c(C)nc3c(c2C)c(=O)n(C)c(=O)n3C)cc1 | 0% | . | -12% | . | . | 0%
CN(C)/N=C/C=C1\CCC/C(=C\c2ccc(F)c(F)c2)C1=O | 1% | -2 | 2% | 8.9µM* | 3% | -11%
CC1CCN(c2ccc(NC(=S)NC(=O)c3ccc(-c4cccc([N+](=O)[O-])c4)o3)cc2)CC1 | -4% | 1 | 2µM* | ? | -11% | ?
CCc1ccc(O)c(N=Cc2cccc(C)c2O)c1 | -8% | -1 | ? | -20% | ? | ?
O=C(N/N=C/c1ccccc1)c1cc(=O)[nH]c2ccccc12 | 1% | 2 | -1% | 2% | -17% | -3%
Cc1nc2c(C)cccc2c(SC(=N)N)c1CC=C(Cl)Cl | -7% | 3 | -13% | ? | -7% | -9%
O=C1c2ccccc2C(Nc2cccc(C(F)(F)F)c2)N1Cc1ccco1 (centres undefined) | 5% | 3 | -20% | 40µM* | 1% | -23%
CCCCNc1nc(C)nc2c1nc(-c1ccccc1)n2CC1CCN(C)CC1 | -10% | 1 | -1% | 12% | ? | -5%
O=C(O/N=C\c1ccc(N2CCOCC2)c([N+](=O)[O-])c1)c1ccc(F)cc1 | -1% | -2 | 5µM* | 6% | -4% | -20%
CCC(=O)N1C2=C(c3ccccc3[C@@H]1CC(=O)Nc1ccc3ccccc3c1)[C@@H]1C(=O)N(c3ccccc3)C(=O)[C@@H]1[C@H](C)C2 | -5%[11.6 µM] | -2 | -9%[11.5 µM] | -5% | -2%[11.4 µM] | -15%[11.6 µM]
O=C(NC(=S)Nn1cnnc1)c1ccc(F)cc1Cl | . | 0 | . | 50µM* | . | .
Cc1ccc(-n2ncc3c(Nc4cccc(C(F)(F)F)c4)ncnc32)cc1C | 10µM* | . | 15% | . | . | ?
CCCCCCc1ccc(-c2ncc(N)cn2)cc1 | 7% | 0 | -20% | 24% | ? | 14µM*[quencher]
CCCCCCn1c(=O)[nH]c2nc3cc(N)ccc3nc2c1=O | ? | -40* | 28µM* | ? | -3% | ?
CCOc1ccccc1N1CCN(C2=C(NS(=O)(=O)c3cccs3)C(=O)c3ccccc3C2=O)CC1 | ? | -26 | 8.9µM* | ? | -16% | 13µM*[quencher]
Oc1ccc(-c2csc(NCc3ccco3)n2)cc1 | ? | 1 | ? | 45µM* | ? | ?
Fc1ccccc1NC(=S)Nn1cnnc1 | . | . | . | 18µM* | . | .
O=C(N/N=C1\C/C(=N\NC(=O)c2ccncc2)c2ccccc21)c1ccncc1 | ? | -34* | 10µM* | 6% | ? | ?
O=C1/C(=C/c2ccco2)Cc2ccccc21 | 0% | 0 | ? | -10% | ? | -22%
Cc1sc(-c2ccccn2)nc1OC(=O)c1ccc(F)cc1F | ? | 0 | ? | 16µM* | -5% | -15%
CCOC(=O)C1Nc2ccc(C(=O)O)cc2C2C=CCC12 (centres undefined) | . | -13 | . | 22µM* | . | .
S=C(NNc1ccnc2cc(Cl)ccc12)Nc1ccc(Cl)cc1Cl | ? | -1 | 4µM* | 20µM* | ? | 4µM*[quencher]
COCCCn1c(=N)c(C(=O)NCC2CCCO2)cc2c(=O)n3cc(C)ccc3nc21 (centres undefined) | -1% | . | 2% | . | . | -7%
Oc1ccc(/C=C/c2cc(O)cc(O)c2)cc1 | ? | 3 | 10µM* | 6% | ? | ?
SMILES | Tau FP inhib | Coupling enz | Tau fibril ThT | Sfp PPTase inh | KDM4E inh | Tau fluor counter
Nc1nc2c(nc(Sc3ccc(Cl)cc3)n2C2OC(CO)C(O)C2O)c(=O)[nH]1 (centres undefined) | -19% | 6 | ? | -16% | 2% | -7%
COc1ccccc1NC(=O)CCN1C(=O)/C(=C/c2cc(OC)c(OC)c(OC)c2)SC1=S | . | -3 | . | 45µM* | . | .
CCN(CCCCOC(=O)c1ccc(OC)c(OC)c1)[C@@H](C)Cc1ccc(OC)cc1 | . | 3 | . | 9% | 0%[25.5 µM] | .
O=[N+]([O-])c1ccc(SCCc2ccccn2)cc1 | -1% | 0 | . | ? | -1% | -6%
COc1ccc(-c2cc(C(=O)NCc3ccc(F)cc3)c3c(-c4ccc(F)cc4)[nH]nc3n2)cc1OC | 2% | . | 10% | . | . | -3%
CC(C)(C)N1C(=O)[C@H]2[C@H]3[C@H](O)[C@H](O)C/C(=N/OC[C@@H](O)COCc4ccco4)[C@H]3CC[C@@H]2C1=O | 3%[11.6 µM] | 1 | -6%[11.5 µM] | 21% | . | -2%[11.6 µM]
CCc1nnc2n1N(C(C)=O)C(c1ccc(C(C)(C)C)cc1)=C(C(C)=O)S2 | -5% | . | ? | . | . | -10%
Cc1ccc2cc(CN(CCN3CCOCC3)Cc3nnnn3Cc3ccco3)c(=O)[nH]c2c1C | 0% | -4 | -9% | -25% | -28% | -3%
CCOc1ccc(NC(=O)c2ccc3nc(C(C)C)oc3c2)cc1 | 7% | . | -17% | . | . | -2%
O=C1NC(=O)c2cc(Nc3ccccc3)c(Nc3ccccc3)cc21 | 0% | 2 | 14µM* | 7% | ? | 14µM*[quencher]
CC(C)OC(=O)C(C(=O)C(F)(F)F)c1cc(NS(=O)(=O)c2ccc3c4c(cccc24)C(=O)N3)ccc1O (centres undefined) | -5% | . | -8% | . | . | -27%
CC(=O)Nc1ccccc1-c1nc2ccccc2n(C(C)C(=O)Nc2ccccc2C(F)(F)F)c1=O (centres undefined) | -2% | . | 5% | . | . | 4%
O=C(O)c1ccc(COc2ccccc2/C=C2\NC(=O)N(Cc3ccccc3)C2=O)cc1 | 0% | 7 | -7% | 9% | ? | -7%
CCn1c(N)c(C(=O)N2CCOCC2)sc1=S | ? | -1 | -3% | 45µM* | -4% | -10%
Cc1ccc(N=C2C(=S)N(c3ccc(C)cc3)C(=N)N2/N=C/c2ccc(Cl)cc2)cc1 | 4% | -2 | ? | 40µM* | -3% | ?
Cc1cc(N2CCN(c3ccc(C(F)(F)F)cc3[N+](=O)[O-])CC2)c2ccccc2n1 | . | -1 | . | 71µM* | . | .
Oc1cc2c(cc1O)[C@@H](c1ccccc1)CNCC2 | 4% | 0 | 2% | 20µM* | 13% | -5%
O=C(O)CCCCCNC(=O)Nc1ccc2c(c1)OCCO2 | -8% | 5 | -11% | 15% | 7% | -9%
Cc1c(-c2ccccc2)sc(N)c1C(=O)N1CCOCC1 | -1% | -18 | -18% | 45µM* | ? | -13%
